Screens deposited in PubChem BioAssay by several laboratories.
Sampled rows, rich in hits. Any-hit rate of the full collection: about 3.8%.
tim10-1 inh = tim10-1 yeast growth inhibition; S. cerevisiae tim10-1 ts strain growth, BacTiter-Glo, 24 h; hit rate 2.2% among 330,000; inhibition, % at 20 µM;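 active = inhibition of at least 40%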;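 note: mutant grown at 25 °C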
PfHsp90 yeast 2 = inhibits growth of yeast expressing Plasmodium falciparum Hsp90 | hit rate 0.32% among 310,000 | inhibition, % at 9.4 µM | S. cerevisiae expressing PfHsp90, BacTiter-Glo ATP, 48 h; yeast lacking PDR1 and PDR3 efflux regulators;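 active = every replicate shows inhibition above about 80%, whatever the replicate mean, limit read from the data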
Beta2AR agonist = agonists of human beta-2 adrenergic receptor inducing internalization; P07550; Am2.2-beta2AR cells, FAP receptor internalization, flow cytometry; response, % (test concentration not listed); hit rate 0.43% among 340,000; AID 504454;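 active = response above a set limit, near 3 SD of response in nonfluorescent compounds, cut at about 42% in these data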
Target sequence (P07550 whole entry, looked up): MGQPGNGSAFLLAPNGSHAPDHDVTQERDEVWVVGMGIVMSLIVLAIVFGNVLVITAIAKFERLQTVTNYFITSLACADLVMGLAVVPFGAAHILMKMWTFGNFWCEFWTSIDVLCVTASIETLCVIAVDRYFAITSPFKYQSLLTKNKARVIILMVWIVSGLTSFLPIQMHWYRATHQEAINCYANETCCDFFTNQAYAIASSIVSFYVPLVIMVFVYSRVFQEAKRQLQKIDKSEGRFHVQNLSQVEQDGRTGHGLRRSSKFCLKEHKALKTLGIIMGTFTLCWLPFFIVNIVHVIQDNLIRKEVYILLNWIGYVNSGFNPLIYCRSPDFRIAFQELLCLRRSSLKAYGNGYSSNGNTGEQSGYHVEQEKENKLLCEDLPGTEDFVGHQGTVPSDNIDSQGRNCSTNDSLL
tim23-1 inh = inhibits growth of tim23-1 mutant yeast; S. cerevisiae tim23-1 growth, BacTiter-Glo luminescence, 24 h; inhibition, % at 20 µM; hit rate 1.3% among 330,000; AID 463212;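 active = growth inhibition of the mutant yeast at or above 50%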;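 note: temperature-sensitive mutant grown at 25 °C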
TIM10 inh = growth inhibitors of TIM10 yeast strain; hit rate 1.4% among 330,000; AID 463195; inhibition, % at 10 µM; S. cerevisiae TIM10 strain growth, BacTiter-Glo luminescence, 24 h;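 active = inhibition of 40% or more at the single tested concentration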;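 note: wild-type TIM10 isogenic control strain grown at permissive 25 °C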
tim10-1 conf = tim10-1 yeast growth inhibition, confirmed; inhibition, % at 20 µM; hit rate 56% among 7,400; shares compounds with tim10-1 inh; S. cerevisiae tim10-1 ts strain growth, BacTiter-Glo, 24 h;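 active = inhibition of yeast growth at or above a set limit in either of two repeat tests at 20 µM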;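 note: tim10-1 mutant grown at permissive 25 °C to find synthetic lethal compounds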
Each line names hits and unclear results; the compound was inactive in the other large screens (follow-up assays come after a bar, where shown).

COc1ccc2cc3cc(C(=O)N(C)C4CCCCC4)oc3nc2c1	tim10-1 inh 45.3 | tim10-1 conf inactive
O=C(c1csc2c1CCCC2)N1CCN(c2ccc(F)cc2)CC1	tim10-1 inh 43 (no result: PfHsp90 yeast 2) | tim10-1 conf inactive
Cc1ccn2c(NCc3ccccc3)c(-c3cccs3)nc2c1	tim10-1 inh 46 | tim10-1 conf inactive
Clc1ccccc1Nc1nnc(-c2ccncc2)s1	tim10-1 inh 40 | tim10-1 conf 41
O=C(c1ccc(Cl)cc1)N1CCN(C(=O)c2ccco2)CC1	none
O=C1N(Cc2ccccc2)CC2(Br)COCOC12O (stereo not given)	none (no result: tim10-1 inh, tim23-1 inh, TIM10 inh)
C#CCn1c(=NC(=O)c2cc(Cl)sc2Cl)sc2cc(S(N)(=O)=O)ccc21	tim10-1 inh 47 | tim10-1 conf 33
Cc1ccc(S(=O)(=O)CCC(=O)Nc2sccc2C(N)=O)cc1	none
CC1CC(C)CN(S(=O)(=O)c2ccc3c(c2)CC(C)N3C(=O)C2CCC2)C1 (stereo not given)	tim10-1 inh 42.7 | tim10-1 conf inactive
CC(C)c1cc2c(c(O)c1O)[C@@]13CCCC(C)(C)C1CC2OC3=O (stereo not given in full)	tim10-1 inh 42.6 | tim10-1 conf 34.8
O=C1c2cccc3cccc(c23)C(=O)N1CCN1CCN(CC(O)COc2ccc3ccccc3c2)CC1 (stereo not given)	tim10-1 inh 70.8 | tim10-1 conf 61.8
COc1ccc2[nH]c(C(=O)N3CCN(c4ccccc4F)CC3)c(C)c2c1	tim10-1 inh 47 | tim10-1 conf 33
Brc1ccc(-c2csc3ncnc(-n4nnc5ccccc54)c23)cc1	tim10-1 inh 45 | tim10-1 conf 32
CCOC(=O)c1sc2nc(C)nc(N3CCN(S(=O)(=O)c4ccccc4)CC3)c2c1C	none
CC(=O)c1c(OCC(=O)O)ccc2c(C)cc(=O)oc12	none
O=C(c1ccc(Sc2cccc(Cl)c2)c([N+](=O)[O-])c1)N1CCN(c2ccccn2)CC1	tim10-1 inh 41 (no result: PfHsp90 yeast 2) | tim10-1 conf inactive
O=C(NC1CCN(Cc2ccccc2)CC1)c1ccccc1	none
Cc1ccc(S(=O)(=O)NC(=O)c2ccc(-c3ccc(-c4ccccc4)cc3)o2)c(C)c1	tim10-1 inh 43 (no result: PfHsp90 yeast 2, Beta2AR agonist) | tim10-1 conf 33
O=C1OC(c2ccc(F)cc2)=C/C1=C\c1ccc(O)cc1	none
Cc1ccccc1C1C(C#N)=C2NC(=O)c3c(sc4c3CCCCC4)N2C2=C1C(=O)CC(C)(C)C2 (stereo not given)	tim10-1 inh 45.9 (no result: PfHsp90 yeast 2, Beta2AR agonist) | tim10-1 conf 31.8
CC(C)c1ccc(/C=N/Nc2ccc(C(=O)O)cc2)cc1	none
Cn1cnnc1SCC(=O)Nc1ncc([N+](=O)[O-])s1	none (no result: PfHsp90 yeast 2)
CCn1c(COc2cccc(C)c2)nnc1SCC(=O)CC(=O)Nc1ccccc1OC	tim10-1 inh 47.6 | tim10-1 conf inactive
CC1CCN(c2ccccc2NC(=S)NC(=O)C(C)(C)C)CC1	tim10-1 inh 48.6 | tim10-1 conf 32.5
Cc1[nH]c(-c2ccc(F)cc2)cc1C(=O)N1CCN(c2ccccc2)CC1	none
CC1CC(C)CN(S(=O)(=O)c2ccc3c(c2)CC(C)N3C(=O)C2CC2)C1 (stereo not given)	none
Cc1cc(C(=O)CCl)c(C)n1CCc1ccc(F)cc1	none
COc1ccccc1CN1CC(C(=O)NCc2nccn2C)CCC1=O (stereo not given)	none
Cc1ccccc1N=C1NN=C(c2ccccc2F)CS1	tim10-1 inh 42 | tim10-1 conf inactive
CC(C)(C)N(Cc1ccccc1)C(=O)c1ccc(Cl)cc1[N+](=O)[O-]	tim10-1 inh 43 | tim10-1 conf 29
O=C(c1ccco1)N1CCN=C1SCc1ccccc1F	tim10-1 inh 44 | tim10-1 conf inactive
CCCCCOc1ccc(C2C(C(=O)c3ccc(C)o3)=C(O)C(=O)N2c2cc(C)on2)cc1 (stereo not given)	none
O=C(CCS(=O)(=O)c1ccccc1Cl)NC1CCCCCC1	none
C[C@H](CO)N1C[C@H](C)[C@@H](CN(C)S(=O)(=O)c2cn(C)cn2)Oc2ccc(NC(=O)C3CCCCC3)cc2C1=O	none
Cc1ccc(C)c(C(=O)Cn2ncc(Cl)c(Cl)c2=O)c1	none
CC(=O)Nc1cccc(C(=O)OCC(=O)N2CCC(c3ccccc3)=N2)c1	none
CCOC(=O)c1sc(=S)n(CC)c1N	none
COCC1CCN(C(=O)C2CCC(=O)N(C3CCCCCC3)C2)CC1 (stereo not given)	none
O=C(CN(Cc1ccccc1Cl)C(=O)c1csnn1)NCc1ccc2c(c1)OCO2	none
COc1cccc(C(=O)/C=C/c2ccc(OCC#N)c(OC)c2)c1	tim10-1 inh 43 | tim10-1 conf inactive
Cc1ccc2c(c1)C(O)(CC(=O)/C=C/C=C/c1ccccc1)C(=O)N2 (stereo not given)	tim10-1 inh 40.4 | tim10-1 conf 28.4
Brc1ccc(-c2nnc3sc(CN4CCc5ccccc5C4)cn23)cc1	none (no result: tim10-1 inh, tim23-1 inh, TIM10 inh)
COc1ccc2oc(=O)c(-c3csc(Nc4cccc(O)c4)n3)cc2c1	tim10-1 inh 45, PfHsp90 yeast 2 103 | tim10-1 conf 37
CC1Cc2ccccc2N1C(=O)CSc1nnnn1Cc1ccccc1 (stereo not given)	tim10-1 inh 60 | tim10-1 conf 45
COc1ccc(Cl)c2c1[nH]c1nc(SCc3ccccn3)nnc12	tim10-1 inh 42 | tim10-1 conf inactive
C=CCn1c(-c2cccc3ccccc23)n[nH]c1=S	none
Cc1cccc(NC(=O)CSCC(=O)N(C)Cc2c(F)cccc2Cl)c1	none
O=C(COc1ccccc1)NCC(c1ccco1)N1CCN(c2ccc(F)cc2)CC1 (stereo not given)	tim10-1 inh 41.3 (no result: PfHsp90 yeast 2) | tim10-1 conf inactive
Cc1cc(/C=N\NC(=O)CC(=O)NC2CCCCC2)c(C)n1-c1ccc(Cl)c(Cl)c1	tim10-1 inh 46.4, Beta2AR agonist 55.6 | tim10-1 conf inactive
COc1ccc(CC/C(C)=N\NC(N)=O)cc1	none
OCCCNc1nc(-c2ccccc2)c2cc(Br)ccc2n1	tim10-1 inh 48 | tim10-1 conf 36
O=C(NC(NNc1ccc([N+](=O)[O-])cc1)(C(F)(F)F)C(F)(F)F)c1ccc(F)cc1	none
COc1ccc(OCCC(=O)OCC(=O)NC2CCCCCCC2)cc1	tim10-1 inh 42.8 | tim10-1 conf 39.7
CCOC(=O)N1C(=O)[C@@](c2ccc(Cl)cc2)(C(C)C)N1C(=O)OCC	tim10-1 inh 44.0 | tim10-1 conf 45.0
COc1ccc(C)cc1NC(=O)c1cc(S(=O)(=O)N2CCCCC2)ccc1N1CCOCC1	none
COc1cc2c(cc1OC)[C@@H](NC(=O)COc1ccccc1)[C@H](OCc1ccccc1)C2	none
CCNC(=S)NNC(=O)c1cc(-c2ccccc2C)nc2ccccc12	tim10-1 inh 46.1 | tim10-1 conf 46.3
N/C(=N\OC(=O)C(c1ccccc1)c1ccccc1)c1cccnc1	tim10-1 inh 41.2 | tim10-1 conf inactive
COC(=O)c1ccsc1NC(=O)CCS(=O)(=O)c1ccc(Cl)cc1	tim10-1 inh 56.2 | tim10-1 conf 59.1
